Measurements from PubChem BioAssay (NCI).
This is part of a sample that, as a whole, favours compounds with a hit. Of some 83,000 tested, about 20% had one in any assay.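 Growth was measured after 48 h exposure to one concentration of compound in 96-well plates. Values under 10 count as active.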 Values without a mark were called inactive. Calls of active or inactive are those of the source.

Experiments:
Test in all cases: NCI-60 one-dose screen, 48 h (100 = growth as untreated, 0 = no growth, -100 = all killed)
Settings in all cases: 10 µM unless noted
[1] = system: NCI-H226 lung
[2] = system: NCI-H322M lung
[3] = system: HOP-62 NSCLC
[4] = system: NCI-H460 lung
[5] = system: HOP-92 NSCLC
[6] = system: NCI-H522 lung
[7] = system: A549/ATCC NSCLC
[8] = system: 786-0 renal
[9] = system: COLO 205 colon
[10] = system: DU-145 prostate
[11] = system: K-562 leukemia
[12] = system: MALME-3M melanoma
[13] = system: MDA-MB-231 breast
[14] = system: RXF 393 renal
[15] = system: SF-268 CNS
[16] = system: SF-295 CNS
[17] = system: SF-539 CNS
[18] = system: UACC-257 melanoma
[19] = system: M14 melanoma
[20] = system: HCT-15 colon

SMILES | growth [1] | growth [2] | growth [3] | growth [4] | growth [5] | growth [6] | growth [7] | growth [8] | growth [9] | growth [10] | growth [11] | growth [12] | growth [13] | growth [14] | growth [15] | growth [16] | growth [17] | growth [18] | growth [19] | growth [20]
CSCCC(C(=O)O)N1C(=O)/C(=C/c2ccc(O)c(O)c2)SC1=S (stereo not given) | 107% | 91.8% | 100% | 109% | 108% | 102% | 108% | 94.4% | 123% | 108% | 109% | 101% | 97.1% | 125% | 97.6% | 96.5% | 95.7% | 104% | 101% | 100%
Cn1c(SCC(=O)Nc2ccc(-c3nc4ccc([N+](=O)[O-])cc4[nH]3)cc2)nc2ccccc2c1=O | 37.9% | 68.6% | 94.9% | 82.3% | 59.5% | 74.1% | 89.5% | 81.5% | 98.4% | 90.6% | 93.6% | 87.3% | 78.5% | 73.1% | 83.3% | 77.1% | 78.1% | 87.3% | 96.3% | 78.2%
CCOc1ccc([C@H]2C(C(=O)c3ccc(Cl)cc3)C3(N[C@@H]2c2ccccc2)C(=O)Nc2ccc(Br)cc23)cc1 (stereo not given in full) | 47.3% | 45.6% | 54.5% | 2.83% (active) | 16% | 51.5% | 26% | 23% | 19.3% | 47.6% | 14.2% | 64.8% | 11% | 16.6% | 28.9% | 37.8% | 48.8% | 68.5% | 37.6% | 33.4%
O=[N+]([O-])c1ccc(O)c2ncccc12 | 48.7% | 39.1% | 19.1% | 10.3% | 40.1% | 21.2% | 27% | 42.4% | 46.5% | 43.3% | 12.6% | 38% | 31.9% | 41.6% | 37.2% | 23.1% | 23.2% | 16.5% | 31.9% | 21.3%
C#Cc1nc(C2=C(C)C(O)/C(=N/O)C2)cs1 (stereo not given) | 107% | 102% | 111% | 104% | 41.8% | 15.5% | 96.5% | -92.2% (active) | 128% | 87% | 87.2% | 99.5% | -28.1% (active) | 93.7% | 65.3% | 65% | 25.5% | 90.7% | 93.8% | 88.1%
COc1cc2cc(Oc3ccc(NC(=O)c4cccc(C(F)(F)F)c4)cc3)c(C)nc2cc1OCCN1CCCCC1 | 103% | 69.2% | 98.1% | -69.4% (active) | 43.7% | 68.9% | 19.2% | 55.4% | -94.8% (active) | 59.4% | -48.2% (active) | -86.1% (active) | -100% (active) | -16% (active) | 81.5% | 7.09% (active) | -68.8% (active) | -87.3% (active) | -86.7% (active) | -88.8% (active)
Nc1nc(N)c2c(n1)NC(c1ccc(C(F)(F)F)cc1)CC(c1ccc(Nc3nc(NCCO)nc(Nc4ccc(Cl)cc4)n3)cc1)=N2 (stereo not given) | -40.7% (active) | -61% (active) | 71.7% | -69% (active) | -65.6% (active) | -80.1% (active) | -66.2% (active) | -90.2% (active) | 5.02% (active) | -93.1% (active) | 1.08% (active) | -79% (active) | -59.4% (active) | -78.8% (active) | -29.4% (active) | -79.5% (active) | -86.2% (active) | 74.1% | -86.9% (active) | -54.4% (active)
CC(=O)Nc1cc(F)cc(-c2ccc3[nH]cc(-c4ccccc4)c3n2)c1 | 30.9% | 33.4% | 3.09% (active) | 3.95% (active) | 0.206% (active) | -67.6% (active) | 20.1% | 1.48% (active) | -68.2% (active) | 39.8% | 0.935% (active) | -14.3% (active) | -3.42% (active) | -11.8% (active) | 41.3% | -42.9% (active) | -28.5% (active) | -29.3% (active) | -14.8% (active) | -60.8% (active)
Cc1cc(C(NC(=O)CCCCCNc2cccc3c2C(=O)N(C2CCC(=O)NC2=O)C3=O)c2cccnc2)c(O)c2ncccc12 (stereo not given) | 14.2% | 3.62% (active) | 10.2% | 13.6% | -3.51% (active) | 23.4% | 28% | 9.13% (active) | 2.37% (active) | 34.8% | 17.8% | -14.3% (active) | -11.5% (active) | 17.2% | 23.6% | 6.66% (active) | 21.5% | 26.2% | -5.27% (active) | 19%
Cc1nc2cnc(N)c(C#Cc3cncc(C(=O)Nc4ccc(Cl)c(C(F)(F)F)c4)c3)c2nc1C | 26.7% | 64.9% | 56.8% | 53.8% | -23.9% (active) | 89.5% | 56.6% | 64.3% | 28.5% | 69.4% | -15% (active) | 39.9% | 7.63% (active) | -18% (active) | 52.6% | 88.5% | -12.9% (active) | 77.7% | 29.9% | 52.6%
CCCC(=O)NC(c1cccc(N(C)C)c1)c1cc(C)c2cccnc2c1O (stereo not given) | 65.4% | 44.9% | 44% | 25.7% | 64.2% | 75.3% | 79.3% | 56.6% | 88% | 66.2% | 35.3% | 79.8% | 48.2% | 82.1% | 55.1% | 42.3% | 53.9% | 90.6% | 49.3% | 24.9%
COc1ccc(CNS(=O)(=O)/N=C2\NC(=O)NC2=C(Cl)Cl)cc1 | 46.1% | 37.1% | 46.9% | 19% | -2.17% (active) | 2.05% (active) | 25.7% | 28.8% | 55.4% | 27.9% | 13% | 76% | 22.1% | 39.6% | 59.6% | -22.9% (active) | -6.36% (active) | 54.4% | 25.2% | 56.1%
O=C(CSc1nnc(-c2ccc3nc(-c4ccc(Cl)cc4)[nH]c3c2)o1)Nc1ccc(C(=O)/C=C/c2ccc(Cl)cc2)cc1 | 86% | 95.4% | 97.9% | 102% | 94.2% | 88.4% | 95.5% | 92.6% | 118% | 111% | 81.4% | 102% | 90.6% | 104% | 99.9% | 93% | 84.3% | 107% | 102% | 89.8%
CS(=O)(=O)c1ccc(-c2nc3ccccn3c2-c2nc3ccc([N+](=O)[O-])cc3[nH]2)cc1 | 92.2% | 92% | 105% | 101% | 93.7% | 92.4% | 99.8% | 101% | 103% | 99.8% | 91.3% | 86% | 86.5% | 101% | 94.1% | 92.2% | 89.5% | 106% | 97.3% | 97.1%
CC(C)(C)OC(=O)N1C(=O)c2c(c3c4ccccc4[nH]c3c3ccc4ccccc4c23)C1=O | 61.3% | 52.8% | 52.2% | 37.3% | 87.9% | 47.2% | 59.7% | 77.1% | 68.1% | 57.3% | 42.2% | 48.1% | 66.8% | 59% | 63.3% | 50.2% | 62.1% | 77.2% | 37.3% | 51.6%
